The source of these data is PubChem BioAssay AID1276 (Columbia University Molecular Screening Center, 2008).

Among all 190,000 compounds or so, about 2,000 (1.1%) were called active. What follows is part of a selection rich in actives, with near analogues and random picks from the rest. Unmarked numbers belong to inactive results.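 The calls were made as follows: active = activation above a set limit, based on mean plus 3 SD of controls (cut at about 140% in these data); inconclusive = one replicate above the limit, the other below; inactive = the rest.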

The nature of the test: APP 5'UTR reporter signal increase – luciferase, SH-SY5Y cells, primary screen (AID 1276). The following applies: SH-SY5Y APP 5'UTR luciferase reporter, luminescence; at 2 µM; stronger effect = higher value; zero percent = DMSO vehicle wells. For orientation: In a reporter assay the amount or activity of a reporter protein is the signal.
`O=C(OCc1ccc([N+](=O)[O-])cc1)c1ccccn1`: the activation is -1.07%. Under `O=C(Nc1ccc(F)cc1)N1CCCC(c2nc3c(nnn3Cc3ccccc3Cl)c(=O)[nH]2)C1` (stereo unspecified) stands -4.96%; under `O=C(CN1C(=O)c2cccc3cccc1c23)Nc1ccccc1`, -9.88%; under `Cc1ccccc1Nc1nc(N)nc(CSc2ccccc2)n1`, 159% (active).

For `C/C(=N/NC(=O)CCc1ccccc1)c1ccco1`, the activation is 10.2%.

On to `c1ccc2sc(NN=C3CCCC3)nc2c1`, for which the activation was 193% (active).

As to `Cc1cc(Oc2ccc(Cl)cc2)nc(SCC(=O)c2ccccc2)n1`, the activation was 11.5%.

With `O=C(NCCc1ccccn1)c1cc(-c2ccc(Cl)cc2)nc2ccccc12`, the activation was -9.75%.

Take `O=C(/C=C/c1ccccc1)c1ccoc1`: the activation was 0.93%. To `O=C(Nc1cccc(Cl)c1)c1cc([N+](=O)[O-])ccc1N1CCN(CCO)CC1` belongs -1.04%; to `c1ccc(-c2[nH]ncc2-c2nc3ccccc3[nH]2)cc1`, -1.2%; to `CCOC(=O)CCCN1CC(O)=C(c2nc3ccccc3s2)C1=N`, -7.28%. Turning to `COc1nc(N(C)C)nc(N2CC(=O)N(CCNS(=O)(=O)c3ccc(C)cc3)C2=N)n1`, the activation is -1.55%. For the compound `O=C(Cc1ccc(F)cc1)N/N=C/c1ccc2c(c1)OCO2`, the activation is 42.8%. `O=C(O)Cc1sc(-c2ccccc2)nc1-c1cccs1`: the activation is 2.54%.

As to `O=C(Nc1ccc2nccnc2c1)c1ccco1`, the activation was 39.6%. `CC(NC(=O)CSc1nc2c(cc1C#N)CN(C)CC2)c1ccccc1` (stereo unspecified): the activation is 1.35%. To `CN1CCN(CCC(=O)N/N=C/C=C2\N(C)c3ccccc3C2(C)C)CC1` belongs 8.29%; to `C/C(=N\Nc1nc2ccccc2[nH]1)c1cccs1`, 150% (active); to `O=C(Nc1ccccc1)c1ccc2c(c1)OCO2`, -58.8%. Turning to `O=c1cc(CSc2ccc(Cl)cc2)nc(N2CCOCC2)[nH]1`, the activation is 6.36%. Under `CN1C(=O)/C(=C\c2ccc(-c3ccccc3)o2)SC1=S` stands 5.23%; under `COc1ccc(-c2cn3ccsc3n2)cc1`, 135% (active). To `COc1ccc(C2=NOC3(CC(=O)N(c4ccc(C)cc4)C3=O)C2)cc1` (stereo unspecified) belongs -3.01%; to `COc1ccccc1NC(=O)C1=C(C)NC(=O)NC1c1ccc(C)s1` (stereo unspecified), 12.8%; to `NC(=O)C1CCN(Cc2nc3c(Br)cc(Br)cc3c(=O)[nH]2)CC1`, 4.38%.

For the compound `Cn1nnc2cc(C(=O)NCCC3=CCCCC3)ccc21`, the activation was 174% (active).

Turning to `CCCCc1nnc(NC(=O)CSc2nc(N)cc(=O)[nH]2)s1`, the activation is -0.9%. Turning to `CCCCCN(C(=O)NC(=O)Nc1cccc(C)c1C)S(C)(=O)=O`, the activation is 12.9%.

For the compound `Cc1cc(C)c2nc(NC(=O)C3CCCO3)sc2c1` (stereo unspecified), the activation was 159% (active). Under `CCn1c2ccccc2c2cc(CC(N)=O)ccc21` stands -15%.

For the compound `COc1cc(Cl)c(C)cc1NC(=O)[C@@H]1CCCN1C(=O)c1cccs1`, the activation was -25.6%.

With `Clc1ccc2nc(CSc3ccccc3)cn2c1`, the activation was 216% (active). Under `COc1ccc(NC(=O)CSc2nc(C)cs2)cc1` stands 6.05%. To `CCCC(=O)Nc1cccc(-c2cn3ccsc3n2)c1` belongs 20.7%; to `O=C(Nc1nc2ccc(S(=O)(=O)N3CCCC3)cc2s1)C1CCCO1` (stereo unspecified), 2.99%; to `Cc1cc(CNCc2c(C(=O)N(C)Cc3ccccc3)nc3ccccn23)nn1C`, 7.64%.

On to `COc1cccc(C(=O)Nc2nc3ccc(S(C)(=O)=O)cc3s2)c1`, for which the activation is 61.6%. Consider `O=C(NNC(=O)c1cc2c(s1)CCCC2)c1ccccc1`, for which the activation was 43.3%. Take `COc1ccc2nc(Nc3nc(-c4ccncc4)cs3)sc2c1`: the activation is 65.1%. To `COc1ccc2nc(NC(=O)c3ccc(Br)s3)sc2c1` belongs 136% (active). For the compound `COc1c(Cl)cc(C(=O)Nc2ccc(Cl)cn2)cc1Cl`, the activation is 34.7%. As to `Cc1nn(-c2ccc([N+](=O)[O-])cc2)c(N)c1-c1ccccc1`, the activation was 152% (active). Under `CC(=O)Nc1ccc(S(=O)(=O)N2CCN(c3ccc([N+](=O)[O-])c(NCCN4CCOCC4)c3)CC2)cc1` stands -6.4%; under `O=C(O)c1ccc(NC(=O)c2cn(-c3ccccc3)nc2-c2ccc(Cl)cc2)cc1`, 8.51%; under `Cc1ccc(NS(=O)(=O)c2cccs2)cc1S(=O)(=O)N1CCCCCC1`, 13.7%. Under `COC(=O)CN1C(=O)N/C(=C/c2ccc(OC)c(C)c2OC)C1=O` stands -21.7%.

Turning to `Cc1cc(C)n(-c2ccc(C(=O)O)cc2[N+](=O)[O-])n1`, the activation is -4.56%.

`CCOc1ccc(C(=O)NC(=S)Nc2ccc(N3CCOCC3)c(Cl)c2)cc1[N+](=O)[O-]`: the activation is -10.7%. To `O=C(Nc1ccc2sc3ccccc3c(=O)c2c1)c1ccccc1Cl` belongs 221% (active). On to `O=C(Nc1cccc(-c2nc3ncccc3o2)c1)c1ccco1`, for which the activation is -10.6%.
